# PubChem BioAssay AID1259313 (Sanford-Burnham Center for Chemical Genomics, 2017)
# Screen size: about 340,000 compounds; about 8,500 (2.5%) were called active.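 The calls were made as follows: active = melting temperature shift of at least 10% of the positive control shift, at one fixed dose; inactive = the rest.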 Shown is part of a subset that was picked to be rich in actives.
# Tested on: Glutamate receptor ionotropic, NMDA 3A (GRIN3A) ligand-binding domain
# Assay: NR3A LBD thermal stabilization by compounds – biophysical, differential scanning fluorimetry, uHTS, primary screen (AID 1259313)
# Settings: at 25 µM, stronger effect = higher value, 0% = protein alone, 100% = glycine-bound protein
row,Structure (SMILES),Tm shift relative to glycine control
1,COc1ccc(CCNC(=O)c2ccc(NC(=O)CC3SC(N4CCCCC4)=NC3=O)cc2)cc1OC (stereo unspecified),0.17% (inactive)
2,C/C(N)=C(/C#N)C(=O)COC(=O)c1cc(-c2ccc(C)cc2)nc2ccccc12,-1.48% (inactive)
3,COc1cc(C(=O)Nn2c(O)c(C3=c4ccccc4=NC3=O)sc2=S)ccc1O,11.1% (active)
4,Cc1ccc(CNC(=O)CCS(=O)(=O)c2ccc3c(c2)CC(C)N3C(=O)C2CC2)o1 (stereo unspecified),-0.09% (inactive)
5,COc1cc(/C=C/C(=O)OCC(=O)Nc2cccc(Oc3ccccc3)c2)ccc1O,16.3% (active)
6,N#CCC(=O)N/N=C/c1ccc(SCC(=O)Nc2ccccc2)o1,12.7% (active)
7,COC(=O)C1CCN(C(=O)NC2CC(=O)N(c3ccc4c(c3)OCCO4)C2)CC1 (stereo unspecified),0.42% (inactive)
8,CCOC(=O)c1cccc(NC(=O)C2CCCN(S(=O)(=O)c3cnc[nH]3)C2)c1 (stereo unspecified),-1.2% (inactive)
9,O=C(Cc1cccs1)Nc1ccc([N+](=O)[O-])cc1,0.1% (inactive)
10,Cc1ccc(NC(=O)CSc2nc(CSc3ccc(C)cc3)cc(=O)[nH]2)cc1,-30.2% (inactive)
11,COc1ccc(C2NC(=O)N(C)C(C)=C2[N+](=O)[O-])cc1 (stereo unspecified),0% (inactive)
12,O=C(Nc1ccc(C(F)(F)F)cc1)c1cccc(-n2cnnn2)c1,-5.14% (inactive)
13,COc1ccc(-c2ccc3nnc(SCC(=O)Nc4ccc(NC(C)=O)cc4)n3n2)cc1,-5.8% (inactive)
14,COc1ccccc1CC(=O)Nc1ccc([N+](=O)[O-])cc1OC,10.2% (active)
15,Cc1cccc(C=CC(=O)c2ccc(Cl)cc2)c1,4.44% (inactive)
16,COc1ccc(/C=N/Nc2ccccc2C(=O)O)cc1,-10.2% (inactive)
17,CCn1c(Cc2cccs2)nnc1SCC(=O)c1ccc(C)cc1,11.2% (active)
18,CCn1c(CSc2nc(C)cc(C)n2)nnc1SCC(N)=O,1.48% (inactive)
19,C/C(=N\NS(=O)(=O)c1ccc(Cl)cc1)c1ccc(NC(=O)c2ccco2)cc1,-5.45% (inactive)
20,COc1ccc(N2CCN(CCNC(=O)Nc3cc(Cl)ccc3Cl)CC2)cc1,-1.01% (inactive)
21,CCOC(=O)C1=C(CC)Nc2ccccc2N=C1NC(=O)c1cccc(S(=O)(=O)N2CCCC2)c1,0% (inactive)
22,O=C(Nc1ccc(NC(=O)c2cccs2)cc1)c1ccc2ccccc2c1,25.1% (active)
23,Cc1nn(C)c(C)c1S(=O)(=O)N1CCc2ccccc21,-0.32% (inactive)

row,Structure (SMILES),Tm shift relative to glycine control
1,CC(C)CNC(=O)COC(=O)c1ccccc1OCC(=O)Nc1ccc(Br)cc1,0.17% (inactive)
2,Cc1noc(C)c1CSCC(=O)Nc1nc2ccc(Oc3ccccc3)cc2s1,0.97% (inactive)
3,NC(=S)c1ccc(C(N)=S)o1,9.83% (inactive)
4,Cc1cc(Cl)nc(NC(=O)Nc2cccc(Cl)c2)n1,-1.44% (inactive)
5,Cc1cc(C)cc(NC(=S)NCCc2c[nH]c3ccccc23)c1,20.2% (active)
6,COc1ccc(S(=O)(=O)NNC(=O)Nc2ccc(C)cc2)c(OC)c1,-2.73% (inactive)
7,CCCCNC(=O)CSc1nc2ccc(NC(=O)CSc3nnc(COc4ccccc4C)n3C)cc2s1,-6% (inactive)
8,CC(=O)Nc1ccc(-c2csc(NC(=O)Nc3ccccc3)n2)cc1,26.9% (active)
9,CN(C)c1ccc(NC(=O)CSc2n[nH]c(-c3ccco3)n2)cc1,0.92% (inactive)
10,Oc1ccccc1-c1cc(-c2ccc(Cl)cc2)n[nH]1,31% (active)
11,COc1cc(/C=C(\C#N)c2nc3ccccc3[nH]2)ccc1O,28.5% (active)
12,CC1C(=O)Nc2ccc(S(=O)(=O)N3CCN(c4ccccc4F)CC3)cc2NC1=O (stereo unspecified),0.26% (inactive)
13,O=C(NCC1(N2CCCCC2)CCCCC1)c1cccc(S(=O)(=O)Nc2ccccc2Cl)c1,-0.85% (inactive)
14,Cc1cc(N2C(=O)c3ccc(C(=O)NCc4ccccc4)cc3C2=O)no1,-0.54% (inactive)
15,Clc1ccc2nc(CSc3ccccc3)cn2c1,0.36% (inactive)
16,CCCCCCCCCCOC(=O)Cn1c(COc2ccc(C)cc2)[n+](C)c2ccccc21,-408% (inactive)
17,Cc1c(Cl)c([N+](=O)[O-])nn1CC(=O)NCCCN1CCOCC1,-0.8% (inactive)
18,Oc1ccc2nc(Cc3ccccc3)[nH]c2c1,-5.45% (inactive)
19,C=CCn1c(C23CC4CC(CC(C4)C2)C3)n[nH]c1=S,0.44% (inactive)
20,CCOC(=O)C1=C(CN2CCCCCC2)NC(=O)NC1c1cccc([N+](=O)[O-])c1 (stereo unspecified),0.15% (inactive)
21,COc1ccccc1NC(=O)COC(=O)COc1ccccc1F,0.17% (inactive)
22,CCN=C1SC(CC(=O)Nc2ccc(C)cc2)C(=O)N1CC (stereo unspecified),0.44% (inactive)
23,O=C(O)C1CCN1C1CCCCC1 (stereo unspecified),-1.21% (inactive)

row,Structure (SMILES),Tm shift relative to glycine control
1,Cc1ccc(C2(C)NC(=O)N(CC(=O)Nc3ccccc3C(=O)N3CCCCC3)C2=O)cc1 (stereo unspecified),-1.86% (inactive)
2,O=C(N/N=C/c1ccc(Cl)c(Cl)c1)c1ccc2nc[nH]c2c1,27.4% (active)
3,O=C(CSc1nnc(-c2ccncc2)o1)Nc1cccc(Cl)c1,-2.14% (inactive)
4,COc1ccc(C2C(C#N)=C(N)Oc3cc(N)ccc32)cc1OC (stereo unspecified),-4.08% (inactive)
5,O=C(COc1ccc(/C=N/NC(=O)c2ccc(O)cc2)cc1)Nc1ccc([N+](=O)[O-])cc1,7.26% (inactive)
6,O=C(COC(=O)CSc1nnc(-c2ccc(Cl)cc2)o1)Nc1cc(Cl)cc(Cl)c1,19.4% (active)
7,COc1ccc(Cl)cc1NC(=O)NC(C)C(C)(C)C (stereo unspecified),-7.8% (inactive)
8,CCN(CC)c1ccc(NC(=O)C2CCC(CNc3c(N4CCCC4)c(=O)c3=O)CC2)c(C)c1 (stereo unspecified),1.77% (inactive)
9,CCOc1ccc(-n2c(SCC(=O)NC3CCS(=O)(=O)C3)nnc2-c2cccnc2)cc1 (stereo unspecified),-1.01% (inactive)
10,N#CCC(=O)N/N=C/c1cn(Cc2ccc3ccccc3c2)c2ccccc12,8.21% (inactive)
11,COc1cc([N+](=O)[O-])ccc1NC(=O)COC(=O)CCOc1ccc(C)cc1,2.57% (inactive)
12,CCC(Oc1ccccc1C)C(=O)Nc1ccc(S(=O)(=O)Nc2cc(C)on2)cc1 (stereo unspecified),3.83% (inactive)
13,CCCCc1cc(=O)oc2cc(C)cc(OCc3nn[nH]n3)c12,14.2% (active)
14,Cc1nc2ccc(NC(=O)C3CCCCC3)cc2s1,-3.66% (inactive)
15,Cc1ccc(OCC(=O)N2CCN(C(=O)c3cccnc3)CC2)cc1,-1.15% (inactive)
16,O=C(Nc1ccc(C(=O)N2CCOCC2)cc1)Nc1cccc(C(F)(F)F)c1,-5.51% (inactive)
17,COc1ccc(NC(=O)COC(=O)CNC(=O)C2CCCCC2)cc1,-0.45% (inactive)
18,COc1cc(NS(=O)(=O)c2ccc(NC(=S)NC(=O)c3ccc(Br)cc3)cc2)ncn1,-6.1% (inactive)
19,C/C(=C/C(=O)N1CCN(C)CC1)C(=O)O,-0.35% (inactive)
20,Cc1ccc(CNC(=O)CC2Sc3ccccc3NC2=O)cc1 (stereo unspecified),-1.5% (inactive)
21,O=C(Nc1cccc(Cl)c1)Nc1ccccc1NS(=O)(=O)c1cccs1,30.3% (active)
22,CO[C@@H]1[C@@H](OC(N)=O)[C@@H](O)C(Oc2ccc3c(O)c(NC(=O)c4ccc(O)c(CC=C(C)C)c4)c(=O)oc3c2C)OC1(C)C (stereo partly specified),-12.2% (inactive)
23,CN1CCN(c2ccccc2NC(=O)COc2ccc(C3CCCCC3)cc2)CC1,2.39% (inactive)

row,Structure (SMILES),Tm shift relative to glycine control
1,CCOC(=O)NNc1cc(C(F)(F)F)ccn1,0% (inactive)
2,CN(C)C(=O)CCC(=O)N1CCCCC1C(=O)Nc1ccc(Oc2ccccc2F)cc1 (stereo unspecified),-0.77% (inactive)
3,Cc1ccc(S(=O)(=O)c2nnn3c2nc(N2CCN(c4ccccn4)CC2)c2ccccc23)cc1,5.05% (inactive)
4,Cc1cc(=O)oc2c(C)c(OCC(=O)NCCc3ccc(S(N)(=O)=O)cc3)ccc12,-1.05% (inactive)
5,CCCc1ccc(OCCNC(=O)c2ccccc2Br)cc1,-0.74% (inactive)
6,Cc1cc(O)cc(O)c1C(=O)Cc1cnn(-c2ccccc2)c1,13.1% (active)
7,CCc1cc(C(N)=O)c(NC(=O)c2ccc(OC)cc2)s1,12.6% (active)
8,CC/C(=N\O)C(C)(C)/[N+]([O-])=C/c1ccc(Br)cc1,0.62% (inactive)
9,Cc1cc(C)c2c(c1)c(C)cc1nnc(SCC(=O)NCc3ccco3)n12,9.65% (inactive)
10,CC1CN(c2cc(=O)n(-c3cccc(Br)c3)c(=O)[nH]2)CC(C)O1 (stereo unspecified),0.6% (inactive)
11,O=C(COc1ccccc1F)Nc1nc(-c2ccccn2)cs1,-41.9% (inactive)
12,O=C(N/N=C/c1ccc(OCC2COCCO2)cc1)c1ccc(Br)cc1 (stereo unspecified),8.82% (inactive)
13,CCN(CC)c1ccc(NC(=O)c2ccc(Cl)nc2)cc1,-1.3% (inactive)
14,N#CCCN(C(=O)COC(=O)C1CCN(c2ccc(C(F)(F)F)cn2)CC1)c1ccc(F)cc1,1.13% (inactive)
15,Cc1c(C(=O)Nc2ccccc2Cl)oc2ccc(S(=O)(=O)N3CCC4(CC3)OCCO4)cc12,-0.83% (inactive)
16,COc1ccccc1N(CCOc1ccccc1)S(=O)(=O)c1ccccc1,12.6% (active)
17,CCOc1ccc2nc(NC(=O)CSc3nc4c(c(=O)n(C)c(=O)n4C)n3CC)sc2c1,1.39% (inactive)
18,OCCCC1CCCCN1Cc1nc(Cc2ccccc2Cl)no1 (stereo unspecified),0.08% (inactive)
19,O=c1c(-c2ccc3c(c2)OCCO3)c(C(F)(F)F)oc2cc(O)cc(O)c12,6.01% (inactive)
20,NS(=O)(=O)c1ccc(NC(=O)COC(=O)CCc2c[nH]c3ccccc23)cc1,-3.19% (inactive)
21,CCc1ccc(NC(=O)C(C)OC(=O)/C=C/c2cccc([N+](=O)[O-])c2)cc1 (stereo unspecified),0.39% (inactive)
22,O=C(Nc1ccc(F)cc1)c1cc2c(s1)CCCC2,6.13% (inactive)
